TEAD-YAP block – TEAD-YAP interaction inhibition, primary screen, TEAD-YAP interaction inhibitor project, luminescence, HEK-TIYL cells; TEAD-Gal4/YAP UAS-luciferase luminescence; inhibition, % at 9.12 µM; 640,000 compounds, 1.4% hits; in the data active = inhibition above about 32%;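 also: 0% = median of test compound wells and 100% = reference inhibitor wells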
FBW7 activator – FBW7 E3 ligase activators, primary screen, biochemical, AlphaScreen, human. F-box/WD repeat-containing protein 7 (Homo sapiens), Q969H0. AlphaScreen FBW7–phospho-cyclin E peptide binding, activator screen. normalized activity (activation), % at 26.1 µM. 650,000 compounds, 0.13% hits; in the data active = normalized activity above about 1.9%;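 also: purified mutant Fbw7 with reduced substrate affinity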
MITF inh – MITF inhibitors, primary screen, biochemical, AlphaScreen, human; Microphthalmia-associated transcription factor (Homo sapiens), O75030; AlphaScreen MITF homodimerization, bead proximity signal; inhibition, % at 2.6 µM; 650,000 compounds, 0.91% hits; in the data active = inhibition above about 50%;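 also: 0% = vehicle wells with protein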
GPR151 activ – activators of human GPR151, primary screen, cell-based, PathHunter beta-arrestin, luminescence; PathHunter beta-arrestin GPR151 cells; 650,000 compounds, 1% hits; activation, % at 11.2 µM; G-protein coupled receptor 151 (Homo sapiens), Q8TDV0; in the data active = activation above about 4.9%;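 also: 0% = median of compound wells and 100% = cells with positive control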
GPR151 conf act – GPR151 activators, triplicate retest, confirmation, cell-based, PathHunter beta-arrestin, luminescence; 6,700 tested, under 10 active; AID 1508609, 2020; activation, % at 11.2 µM; GPR151 PathHunter beta-arrestin cells, 90 min; % of EA-reagent control over plate median; shares compounds with GPR151 activ;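 active = mean percent activation across replicates above the confirmation screen cutoff of 4.91%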
GPR119 counter – GPR119 activators in beta-arrestin cells, counter-screen for GPR151 activator project, cell-based, PathHunter beta-arrestin, luminescence, triplicate; shares compounds with GPR151 activ; 90 min; 0 = compound-well median, 100 = enzyme-acceptor control; activation, % at 11.2 µM; 6,700 compounds, 0.3% hits;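 active = mean percent activation in the counterscreen above 29.09%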;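 also: counterscreen on off-target GPR119 to flag nonselective hits from the GPR151 activator screen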
Target sequence (Q8TDV5 whole entry, looked up): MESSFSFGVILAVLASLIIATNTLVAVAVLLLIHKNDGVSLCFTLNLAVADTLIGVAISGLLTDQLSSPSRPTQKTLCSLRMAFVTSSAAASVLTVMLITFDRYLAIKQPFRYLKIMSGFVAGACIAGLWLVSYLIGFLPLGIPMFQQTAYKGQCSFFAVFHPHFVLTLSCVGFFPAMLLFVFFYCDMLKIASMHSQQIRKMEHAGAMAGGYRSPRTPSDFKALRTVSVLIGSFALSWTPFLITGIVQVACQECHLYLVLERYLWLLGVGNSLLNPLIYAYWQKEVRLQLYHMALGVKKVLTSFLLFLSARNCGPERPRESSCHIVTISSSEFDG
Starred values were filed as active, the others as inactive; x = not tested or not shown; ! = repeats disagree. Rows were chosen to be rich in hits. Some 3.5% of all compounds tested hit in one or more screens of this group.

SMILES | TEAD-YAP block | FBW7 activator | MITF inh | GPR151 activ | GPR151 conf act | GPR119 counter
COc1cc(C(=O)N2CCN(Cc3ccc(C)cc3)CC2)cc(OC)c1OC | 7 | 0 | 48 | 0 | x | x
COc1ccc(CNCc2ccc3ccccc3c2)cc1OC | 4 | 0 | 34 | 5.1* | 1 | 1
CC1=CC(C)(C)N(C(=O)CN2C(=O)CCC2=O)c2cc(C)ccc21 | 3 | 0 | 5 | 12* | -1 | -12
COC(=O)COc1ccc(S(=O)(=O)Nc2ccc(C(N)=O)cc2)cc1C | 3 | 0 | -8 | -1 | x | x
O=C(NCc1ccccc1)c1ccc2cnc(Nc3ccc(-n4cnc(N5CCOCC5)n4)cc3)nc2c1 | -2 | 0 | 47 | 1 | x | x
CC(C)C[C@H]1C(=O)N2CCN(S(=O)(=O)c3ccc(Cl)cc3)C[C@@H]2C(=O)N1C | -4 | 1 | 9 | 0 | x | x
O=C1NC(=S)S/C1=C/c1cccn1-c1ccc([N+](=O)[O-])cc1 | 0 | 0 | -8 | 0 | x | x
Nc1ccn([C@@H]2O[C@H](CO)[C@@H](O)C2(F)F)c(=O)n1 | -29 | 0 | -2 | 8.7*! | 0 | 1
CCOC(=O)c1c(NC(=O)N/N=C/c2cccc(OC)c2O)sc(C(C)=O)c1C | 1 | 0 | 8 | -1 | x | x
O=C(O)c1cccc(-n2nnnc2-c2ccccc2)c1 | -7 | 0 | -5 | 5.8* | -1 | -18
Cc1ccc(-c2cnc(Oc3ccc(CCO)cc3)nc2)cc1 | -39 | 0 | 5 | -1 | x | x
CCOc1cccc(/C=C2/SC(=S)N(CCC(=O)O)C2=O)c1 | 8 | 0 | 1 | 4.9* | 0 | -7
NC(=O)CCC(NC(N)=O)C(=O)O (stereo not given) | 7 | 0 | 16 | 0 | x | x
Cc1cc2[nH]c(=O)c(=O)[nH]c2cc1S(=O)(=O)NC1CCC(C)CC1 (stereo not given) | -6 | 0 | 2 | 7.4* | 1 | 3
Cc1ccccc1C(=O)Nc1ccccc1NC(=O)Nc1cccs1 | -13 | 0 | 10 | 12* | 0 | 4
Fc1ccc(CN2CCN(C3CCN(Cc4ccccc4)CC3)CC2)cc1 | 9 | 0 | 14 | 0 | x | x
COc1ccc(C(=O)NC(=S)Nc2ccccc2O)cc1 | -31 | 0 | -10 | 6.8* | 0 | -3
Cc1c(C(=O)Nc2ccc3c(c2)OCCO3)sc2ncn(C)c(=O)c12 | -38 | 0 | 5 | -1 | x | x
COC(=O)c1ccc(OCc2cccc(F)c2)c(OC)c1 | -30 | 1 | 7 | 5.9* | -1 | -10
C=CCOc1ccccc1CN1CCc2nnc(CNC(=O)C3CCC(=O)N3)n2CC1 (stereo not given) | -7 | 0 | 7 | 5.6* | 1 | 11
CCOc1ccc(-c2cn3c(CC(=O)N4CCCCC4CC)csc3n2)cc1 (stereo not given) | -9 | 0 | 11 | 0 | x | x
CCOC(=O)c1ccc(NC(=O)C2CC(=O)N(Cc3ccc(Cl)cc3)C(=Nc3ccc(Cl)cc3)S2)cc1 (stereo not given) | -10 | 0 | 5 | -1 | x | x
Cc1nnc(SCc2ccc(Cl)cc2)nc1C | -22 | 0 | 7 | 5.2* | 0 | -5
Cc1ccc(NC(=O)C(=O)N/N=C/c2ccccc2O)cc1 | -1 | 0 | 0 | 1 | x | x
CCCCC1=CC2=CC(=O)C(C)(OC(=O)CCc3ccccc3)C(=O)C2=CO1 (stereo not given) | x | 0 | 3 | 8.4* | 0 | 4
SMILES | TEAD-YAP block | FBW7 activator | MITF inh | GPR151 activ | GPR151 conf act | GPR119 counter
CCOc1ccc(C(c2sc3nc(C)nn3c2O)N2CCC(O)CC2)cc1 (stereo not given) | 2 | 0 | -5 | 0 | x | x
O=C(COc1ccccc1)Nc1nccs1 | -3 | 0 | 9 | -10 | x | x
COc1ccc(OC)c(CN2CCOCC2)c1 | 3 | 0 | 1 | -1 | x | x
COc1ccc(-c2noc(CN(C(=O)c3ccccc3F)C(C)C)n2)cc1 | -5 | 0 | 16 | 5.4* | 0 | 10
CC(C)(C)c1nc(Cc2ccc([N+](=O)[O-])cc2)no1 | 0 | 0 | -1 | 8.6* | -1 | 2
O=C(Cn1ncc2cccn2c1=O)Nc1ccc(F)cc1 | -10 | 1 | -1 | -1 | x | x
COc1cccc(C(Nc2cc(C)ccn2)c2ccc3cccnc3c2O)c1 (stereo not given) | 80* | 0 | 32 | 5.1* | 0 | 0
O=C(CSc1ccccc1)Nc1cccc(F)c1 | -48 | 0 | 4 | -1 | x | x
O=[N+]([O-])c1ccc(S(=O)(=O)N2CCN(C3CCCCCC3)CC2)cc1 | 0 | 0 | 38 | 0 | x | x
COc1ccc(N2C(=O)NC(=O)/C(=C\c3ccc(OC)c4ccccc34)C2=O)cc1 | 2 | 0 | 48 | 1 | x | x
Cc1ccccc1NC(=O)C(C)(C)N(Cc1ccco1)C(=O)C(C)Oc1cc(Cl)c(Cl)cc1Cl (stereo not given) | -8 | 0 | 12 | 5.6* | 0 | -8
O=C(NC1CCCCC1)c1cccc(N2CCCC2=O)c1 | 14 | 0 | 3 | 0 | x | x
CCOc1cc(C=C2C(=O)c3ccccc3C2=O)ccc1OC(C)=O | 15 | 0 | 6 | 10* | -1 | -16
OCCC1CCCCN1c1ccnc2c(-c3ccsc3)cnn12 (stereo not given) | -54 | 0 | -9 | 5.4* | 0 | 0
CSC1=NSC2=NC(=O)/C(=C\c3ccc([N+](=O)[O-])cc3)C(=N)N12 | -43 | 0 | 5 | 11* | 2 | 1
COc1ccccc1CNC(=O)CN(c1ccccc1F)S(C)(=O)=O | 1 | 0 | 4 | 1 | x | x
COC(=O)c1ccc(OC(=O)C2CC(=O)N(c3ccc(C)cc3C)C2)cc1 (stereo not given) | 14 | 0 | 8 | 5.0* | 0 | -10
COC(=O)c1ccc(NC(=O)c2ccc(N3C(=O)c4ccccc4C3=O)cc2)cc1 | -1 | 0 | 6 | 2 | x | x
COc1cccc(CNC(=S)NC2CCCC2)c1 | 4 | 0 | -7 | 6.3* | 0 | -7
CC(O)CCC(=O)N/N=C/c1cc([N+](=O)[O-])ccc1O (stereo not given) | 3 | -2 | 7 | 10* | 0 | 0
NC(=NCCC[C@H](N)C(=O)O)NO | -3 | 0 | -5 | 5.5* | 0 | -9
O=C(O)c1ccc(/C=N/Nc2ccc(S(=O)(=O)N3CCOCC3)cc2[N+](=O)[O-])cc1 | -1 | 0 | -2 | 1 | x | x

Source: PubChem BioAssay
